# Results filed as inconclusive are left out. Activity calls are given as the source filed them. Calls come from the whole dose curve; as a rule, active = well fitted cell-killing curve with a large enough effect; inconclusive = small, poorly fitted or top-dose-only effect, or effect the other way; inactive = no such curve, though single readings can be large or run the other way.
# Experiment: Quantitative highthroughput screen to assess conditional lethalithy of SEM cells grown in RPMI1640 with dialyzed fetal bovine serum (RPMI+ds) (AID 1963884); note: nearly all actives have a fitted effect of over 35% in size
# Details: SEM B-ALL cells, RPMI+dialyzed FBS, CellTiter-Glo viability, 48 h; series mostly up to 45.8 µM; viability: at the top concentration
# Excerpt: Assay Provider: Jason Cantor Ph.D.
# Department of Biochemistry
# University of Wisconsin-Madison, Madison, WI, USA
# Chemical screening studies have identified drug sensitivities across hundreds of cancer cell lines but most putative therapeutics fail to translate. Discovery and development of drug candidates in models that more accurately reflect nutrient levels in human blood is a major challenge. Here we performed high-throughput screens in conventional versus Human Plasma-Like Medium (HPLM) to identify compounds that were "missed" when screening using the artificial culture condition. Sets of conditional anticancer compounds spanned phases of clinical development and included non-oncology drugs were assessed. […] We also traced conditional phenotypes for several chemotherapeutics to availability of HPLM-specific metabolites and confirmed others for compounds whose reported targets are encoded by nonessential genes. Our findings establish generalizable strategies for exploiting conditional lethality in HPLM to reveal therapeutic candidates and mechanisms of action in cancer cells.
# Described herein are the results of each viability screens against three cell lines: NOMO1 (an acute myeloid leukemia cell line); P12-Ichikawa (a T-cell acute lymphoblastic leukemia); and SEM (a B-cell ALL). Each assay was screened using 3 different cell culture media: homemade human plasma-Like medium with 10% dialyzed fetal bovine serum (HPLM+ds); RPMI1640 with 10% untreated FBS and 5mM glucose (RPMI+s); and RPMI1640 with 10% dialyzed fetal bovine serum and 5 mM glucose (RPMI+ds).
# PROTOCOL TABLE (as described by Inglese J, Shamu CE and Guy RK. 2007)
# SEQUENCE No. (e.g., 1, 2, 3, etc.); […] (e.g., Cells, Incubation, Reagent, etc.); VALUE and DESCRIPTION.
# 1; Cells; 5 uL; white, solid bottom 1536-well Greiner assay plate.
# 2; Compounds; 23 nL; Kalypsis pin tool (Wako USA) equipped with a 1536-well pin head to transfer to the assay plates.
# 3; Incubation; 48 hours; 37C incubation.
# 4; Reagent; 3 uL; CellTiter Glo (Promega).
# 5; Incubation; 5 min, room temperature
# 6; Detection; Luminescence, Viewlux PerkinElmer.
# NOTES (numbers refer to Sequence numbers above)
# 1. Briefly, 5 ul of cell reagent was dispensed using a Multidrop Combi Dispenser. The NOMO1 and SEM cells were plated at 500 cells/well and the P12-Ichikawa line at 1000 cells/well.
# 2. After seeding the cells, 23 nL of MIPE 4.1 library compounds (in DMSO) were added to each plate using a Kalypsys 1536 Pintool dispenser. Bortezomib at final concentration of […] and DMSO were added to each plate as positive and negative controls respectively. For each screen, MIPE 4.1 compounds were added over an eleven-point concentration range […] in 3-fold dilutions.
# 3. Each plate was covered with a stainless steel gasketed lid to prevent evaporation and incubated for 48 hour at 37C, 95% relative humidity, and 5% CO2.
# 4-5. Three microliter CellTilter-GloTM luminescent substrate mix (Promega) reagent was added to the assay plate and incubated at room temperature for 5 min.
# 6. The luminescence signal was measured using a ViewLux (PerkinElmer) multiplate reader with a 2 second exposure time per plate. Data for each compound were normalized as percent viability such that measurements for DMSO and the empty well controls in each plate were defined as 100% and 0%, respectively.
# Potency is the fitted concentration of half-maximal effect.
Structure (SMILES),viability,Potency
C[C@]12CC[C@H]3[C@@H](CCC4=CC(=O)CC[C@@]43C)[C@H]1CC[C@H]2O,113% (inactive),
Cc1ccccc1-n1c(Cn2ncc3c(N)ncnc32)nc2cccc(C)c2c1=O,103% (inactive),
C[C@]12CCC(=O)C(O)=C1CC[C@@H]1[C@H]3CCC(=O)[C@@]3(C)CC[C@@H]12,97.1% (inactive),
CO[C@H]1CCC(O[C@H]2C[C@H]([C@]3(C)CC[C@]4(C[C@H](O)[C@@H](C)[C@@H]([C@@H](C)C=C(C)C(=O)[C@H](C)C[C@H](C)C(=O)O)O4)O3)O[C@]3(O[C@@H]([C@H]4O[C@@](O)(CO)[C@H](C)C[C@H]4C)C[C@H]3C)[C@H]2C)O[C@H]1C (stereo not given in full),,1.32 µM (active)
COc1cc2cc(c1Cl)N(C)C(=O)C[C@H](OC(=O)C(C)C)[C@]1(C)O[C@H]1[C@H](C)[C@@H]1C[C@@](O)(NC(=O)O1)[C@H](OC)C=CC=C(C)C2,1.62% (inactive),
C[C@@H]1O[C@@H](O[C@@H]2C=C3CC[C@@H]4[C@@H](CC[C@]5(C)[C@H](c6ccc(=O)oc6)CC[C@@]45O)[C@@]3(C)CC2)[C@H](O)[C@H](O)[C@H]1O,,0.0372 µM (active)
C[C@H]1CCCC=CC2C[C@H](O)C[C@@H]2[C@H](O)C=CC(=O)O1 (stereo not given in full),1.62% (inactive),
CCc1c(C(=O)C(N)=O)c2c(OCC(=O)O)cccc2n1Cc1ccccc1,89.2% (inactive),
CCN(CC)C(=O)c1ccc(C2=CC3(CCNCC3)Oc3cccc(O)c32)cc1,86.9% (inactive),
O=P1(NCCCl)OCCCN1CCCl (stereo not given),,20.9 µM (active)
COc1cc(OC)c(OC)cc1C=O,93.2% (inactive),
CC(=Cc1csc(C)n1)[C@@H]1C[C@H]2O[C@]2(C)CCC[C@H](C)[C@@H](O)[C@@H](C)C(=O)C(C)(C)[C@@H](O)CC(=O)O1,14.5% (inactive),
C[C@@H]1CC[C@H]2[C@@H](C)C(=O)O[C@@H]3O[C@@]4(C)CC[C@H]1[C@]32OO4,106% (inactive),
C[C@]12Cc3cn[nH]c3C[C@@H]1CC[C@@H]1[C@H]2CC[C@@]2(C)[C@H]1CC[C@]2(C)O,92.9% (inactive),
O=[N+]([O-])c1ncc[nH]1,52.2% (inactive),
CC(C)N(CCNC(=O)CN1CCCC1=O)C(C)C,97.8% (inactive),
COC1=C[C@@H]2[C@@H]3Cc4ccc(OC)c(O)c4[C@]2(CCN3C)CC1=O,89.8% (inactive),
CNC(=O)N1N=C(c2ccc(N)cc2)c2cc3c(cc2CC1C)OCO3 (stereo not given),,5.9 µM (active)
C[C@]12CC[C@H](O)CC1=CC[C@H]1[C@H]3CCC(=O)[C@@]3(C)CC[C@@H]12,105% (inactive),
C[C@@]12OC(=O)[C@]1([C@@H](O)[C@@H]1C=CCCC1)NC(=O)[C@H]2CCCl,,0.0469 µM (active)

Structure (SMILES),viability,Potency
CC(=O)N(C)c1cccc(-c2ccnc3c(C(=O)c4cccs4)cnn23)c1,98.6% (inactive),
C[C@H]([C@H](O)CCC(C)(C)O)[C@H]1CC[C@@]2(O)C3=CC(=O)[C@@H]4C[C@@H](O)[C@@H](O)C[C@]4(C)[C@@H]3CC[C@]12C,124% (inactive),
C[C@]12CC[C@H]3[C@@H](CC[C@@]45O[C@H]4C(O)=C(C#N)C[C@]35C)[C@H]1CC[C@H]2O,,16.6 µM (active)
CCOc1ccccc1-n1c(C(C)N2CCN(C(=O)COc3ccc(Cl)cc3)CC2)nc2ccccc2c1=O (stereo not given),,0.588 µM (active)
CC[C@@H]1[C@@H](C)O[C@@](O)([C@@H](C)[C@H](O)[C@H](C)[C@H]2OC(=O)C=CC=C[C@@H](C)[C@@H]([C@@H](C)[C@@H](O)[C@H](C)[C@@]3(O)C[C@H](O[C@H]4C[C@H](O)[C@H](O)[C@H](C)O4)[C@H](CC)[C@@H](C)O3)OC(=O)C=CC=C[C@@H]2C)C[C@H]1O[C@H]1C[C@H](O)[C@H](O)[C@H](C)O1,,1.87 µM (active)
CN(C)CCc1ccc(O)cc1,81.6% (inactive),
CC(C)[C@]12O[C@@H]1[C@@H]1O[C@]13[C@]1(O[C@H]1C[C@@H]1C4=C(CC[C@@]13C)C(=O)OC4)[C@H]2O,,0.0012 µM (active)
C[C@@H]1[C@H](O)[C@@H](C)C=CC=CCCC=CC=CC=CC=C[C@H](O[C@H]2O[C@@H](C)[C@H](O)[C@@H](N)[C@@H]2O)CC2O[C@](O)(C[C@@H](O)[C@H](O)CC[C@@H](O)C[C@@H](O)C[C@@H](O)CC(=O)O[C@H]1C)C[C@H](O)[C@H]2C(=O)O,105% (inactive),
C[C@]12CCC(=O)C=C1CC[C@@H]1[C@H]3CC[C@](C)(O)[C@@]3(C)CC[C@@H]12,99.8% [at 92.2 µM] (inactive),
O=C(N[C@H]1CN2CCC1CC2)c1ccc(Cl)cc1,73.9% (inactive),
C[C@@H]1C[C@@H]([C@H](O)CC2CC(=O)NC(=O)C2)C(=O)[C@@H](C)C1,,0.59 µM (active)
CCOC(=O)Nc1ccc(NCc2ccc(F)cc2)cc1N,78.6% (inactive),
Oc1ccc2c3c1O[C@H]1c4[nH]c5c(c4C[C@@]4(O)[C@@H](C2)N(CC2CC2)CC[C@]314)C[C@@]1(O)[C@H]2Cc3ccc(O)c4c3[C@@]1(CCN2CC1CC1)[C@H]5O4,111% (inactive),
CCNC(=O)CC1N=C(c2ccc(Cl)cc2)c2cc(OC)ccc2-n2c(C)nnc21 (stereo not given),,23.5 µM (active)
NC1CC1c1ccccc1 (stereo not given),93.7% (inactive),
CC(C)(C)c1cc(C=C(C#N)C#N)cc(Br)c1O,82.4% (inactive),
CC(C)(O)C(=O)Nc1ccc([N+](=O)[O-])c(C(F)(F)F)c1,103% (inactive),
CCCC[N+]1(C)[C@H]2CC(OC(=O)[C@H](CO)c3ccccc3)C[C@H]1[C@H]1O[C@H]12 (stereo not given in full),93.7% (inactive),
CC1=C(O)C(=O)C=C2C1=CC=C1[C@@]2(C)CC[C@@]2(C)[C@@H]3C[C@](C)(C(=O)O)CC[C@]3(C)CC[C@]12C,,1.87 µM (active)
COc1ccc2c(c1)[C@]13CCCCC1C(C2)N(C)CC3 (stereo not given in full),108% (inactive),
